Source: PubChem (several laboratories)
Beta cell apopt: blocks beta cell apoptosis | hit rate 0.8% among 300,000 | protection from apoptosis, % (concentration not given with the values) | INS-1E cytokine-induced death, ATP luminescence, 48 h; percent of positive-control rescue, neutral wells zero | AID 435005;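 active means Every replicate reaches about 75%, or at least half do and their mean reaches it too, limit read from the data; inconclusive means At least half of replicates reach the limit but their mean does not; inactive means Under half of replicates reach the limit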;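 further: 0% = cytokine-treated negative control wells and 100% = positive control rescue; higher means more ATP so stronger rescue from cytokine killing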
MPTP block: permeability transition pore inhibition | isolated mouse mitochondria, Ca2+ swelling absorbance, 30 min | inhibition, % at 10 µM | hit rate 1.4% among 360,000 | AID 602449;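 active means inhibition of 50% or more, scaled per plate between neutral and stimulator controls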;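 further: 0% = DMSO wells given calcium and 100% = 1 mM EGTA wells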
Mdm2 MdmX PPI: inhibitors of human Mdm2/MdmX interaction. O15151+Q00987. SaOS-2 split-luciferase Mdm2/MdmX complementation, luminescence. inhibition, % at 8 µM. hit rate 3% among 330,000;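 active means inhibition of at least 50% at 8 µM in the primary screen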
Target sequence (O15151 whole entry, looked up): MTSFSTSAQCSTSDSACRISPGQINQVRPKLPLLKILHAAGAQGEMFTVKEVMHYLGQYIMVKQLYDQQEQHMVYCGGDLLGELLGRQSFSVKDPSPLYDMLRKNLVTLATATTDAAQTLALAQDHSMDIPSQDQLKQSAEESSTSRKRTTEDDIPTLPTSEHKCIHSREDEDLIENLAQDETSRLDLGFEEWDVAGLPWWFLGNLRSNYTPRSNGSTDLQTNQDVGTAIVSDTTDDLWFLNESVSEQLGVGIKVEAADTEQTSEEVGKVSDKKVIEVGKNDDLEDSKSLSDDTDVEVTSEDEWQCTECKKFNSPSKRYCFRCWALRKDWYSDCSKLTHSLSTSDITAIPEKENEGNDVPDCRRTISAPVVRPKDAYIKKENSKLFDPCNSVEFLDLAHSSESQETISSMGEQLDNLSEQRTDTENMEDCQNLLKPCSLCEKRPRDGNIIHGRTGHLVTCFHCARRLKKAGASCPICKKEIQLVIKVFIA
Target sequence (Q00987 whole entry, looked up): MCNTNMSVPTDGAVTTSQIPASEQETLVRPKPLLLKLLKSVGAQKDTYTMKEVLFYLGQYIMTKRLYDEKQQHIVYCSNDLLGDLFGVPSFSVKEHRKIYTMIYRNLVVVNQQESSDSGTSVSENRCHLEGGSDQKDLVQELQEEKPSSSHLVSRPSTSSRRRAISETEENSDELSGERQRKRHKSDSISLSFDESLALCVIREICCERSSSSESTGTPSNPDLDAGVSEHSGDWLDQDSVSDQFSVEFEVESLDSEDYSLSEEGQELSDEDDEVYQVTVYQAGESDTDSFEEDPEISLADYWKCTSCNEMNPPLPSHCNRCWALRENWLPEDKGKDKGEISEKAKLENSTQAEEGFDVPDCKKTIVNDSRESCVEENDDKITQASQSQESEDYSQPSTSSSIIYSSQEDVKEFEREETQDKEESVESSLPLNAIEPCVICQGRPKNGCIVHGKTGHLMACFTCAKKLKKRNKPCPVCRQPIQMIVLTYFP
GRIN3A LBD mod: modulators (binders) of human NR3A ligand-binding domain | NR3A LBD differential scanning fluorimetry, Tm shift; 0% = protein alone, 100% = glycine-bound protein | Tm shift relative to glycine control, % at 25 µM | hit rate 2.5% among 340,000;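 active means melting temperature shift of at least 10% of the positive control shift, at one fixed dose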
SKKanGAS inh: blocks kanamycin growth of S. pyogenes SKKanGAS strain; inhibition, % at 7.5 µM; AID 1662; BacTiter-Glo, 6 h; hit rate 1.3% among 300,000;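 active means mean replicate score, as percent of positive control median, at least 50; inconclusive means mean below 50 but one replicate at or above 50; inactive means mean and every replicate below 50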;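 further: strain carries kanamycin resistance gene driven by streptokinase promoter and grows in 40 µg/ml kanamycin; loss of luminescence reflects streptokinase promoter inhibition or plain growth inhibition; 0% = median of DMSO wells and 100% = positive control at its reference dose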
CSC inhib: blocks cancer stem cells; inhibition, % at 7.5 µM; hit rate 1.1% among 300,000; AID 2717; cancer stem cell-like cells viability, luminescence; in the data active means inhibition above about 75%; inconclusive means no clear call, values can overlap the other calls; tested in HMLE shEcad cells
Rh123 counter: Rhodamine 123 counter-screen of mitochondrial pore hits | shares compounds with MPTP block | isolated mitochondria, membrane potential, Rhodamine 123 fluorescence | inhibition, % at 10 µM | hit rate 78% among 5,000; in the data active means inhibition above about 22%;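 further: 0% = DMSO vehicle and 100% = positive control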
MPTP swell DR: MPTP inhibition, dose response swelling confirmation | shares compounds with MPTP block | isolated mitochondria swelling, absorbance | IC50, µM | hit rate 58% among 780 | AID 651561; in the data active means IC50 below about 20 µM
MPTP cs DR: counter-screen for mitochondrial permeability transition pore inhibitors, dose response; isolated mitochondria counterscreen, fluorescence read-out; shares compounds with MPTP block; hit rate 49% among 780; IC50, µM; in the data active means IC50 below about 80 µM
The depositor's hits bear a star; i = inactive; ? = inconclusive; nt = not tested or not shown. Compounds with a hit are over-represented: about 6.9% of the library has one in this group of screens.

SMILES | Beta cell apopt | MPTP block | Mdm2 MdmX PPI | GRIN3A LBD mod | SKKanGAS inh | CSC inhib | Rh123 counter | others
CC(C)C(=O)N1CCC1(C)C(=O)Nc1ccc2cn[nH]c2c1 (centres undefined) | nt | -1 | nt | nt | nt | nt | nt
S=C(NCc1ccc(Cl)cc1)Nc1ccc(Cl)cc1Cl | 2 | 100* | 15 | 1 | 8 | 1 | 87*
O=C(Nc1ccc(OC(F)(F)F)cc1)Oc1ccccc1N1CCCCC1 | -3 | 82* | 3 | 13* | 10 | 25 | 89*
Cc1cc(C(=O)CSc2nc3ccccc3[nH]2)c(C)n1Cc1ccco1 | 47 | 86* | 26 | 13* | -17 | 9 | 83*
CSCCC(NC(=O)c1ccccc1Cl)C(=O)N1CCN(c2ccccn2)CC1 (centres undefined) | 0 | 0 | 35 | 3 | 2 | -17 | nt
Oc1cccc(NC(=S)Nc2ccc(SC(F)F)cc2)c1 | 3 | 91* | 2 | 16* | 11 | -2 | 84*
CC(=O)c1cccc(OC(=O)Oc2cccc(C(C)=O)c2)c1 | nt | 1 | nt | -3 | nt | nt | nt
CC(C)(C)c1ccc(S(=O)(=O)/N=C2\C=C(NS(=O)(=O)c3ccccc3)C(=O)c3ccccc32)cc1 | -2 | 99* | 34 | -1 | 94* | -23 | 25*
Cc1ccc(C(=O)NNC(=O)c2ccc(S(=O)(=O)N3CCCCC3)cc2)cc1 | -6 | 0 | 1 | 0 | nt | -1 | nt
CCS(=O)(=O)c1ccc(O)c(NC(=O)Nc2cccc3ccccc23)c1 | 1 | 10 | 15 | -4 | -3 | -8 | nt
COc1cc(OC)cc(C(=O)N2CCN(C(=O)c3ccc(OC)c(OC)c3)CC2)c1 | -1 | -2 | 1 | -1 | 0 | 1 | nt
O=C1C(Cl)=C(NCCCO)C(=O)c2ccccc21 | 16 | 1 | 48 | 0 | 6 | 24 | nt
CC(=O)N(C)c1ccc(NC(=O)Nc2ccc(Cl)cc2)cc1 | 4 | 56* | 10 | 0 | -7 | 0 | 78*
O=C(C[C@@H]1CC[C@H](NC(=O)c2ccc3c(c2)OCO3)[C@@H](CO)O1)NCc1ccc(F)cc1 | nt | -1 | nt | nt | nt | nt | nt
Cc1csc2ncnc(N3CCN(C(=S)Nc4ccc(C(F)(F)F)cc4)CC3)c12 | 1 | 91* | 25 | 15* | 15 | 22 | 94*
COCc1cc(CN2CCN(C)CC2)c(O)c2ncccc12 | 24 | -2 | 7 | 0 | 9 | 25 | nt
O=C(c1cc(C2CC2)nc2ccc(Br)cc12)N1N=C(C(F)F)CC1(O)C(F)F (centres undefined) | -7 | 75* | 20 | 5 | -2 | 70 | 84*
Nn1c(SCC(=O)Nc2nccs2)nnc1-c1cccnc1 | 0 | 0 | -30 | -2 | nt | nt | nt
O=C(N/N=C/c1cc(Cl)cc([N+](=O)[O-])c1O)NC12CC3CC(CC(C3)C1)C2 | 28 | 84* | 30 | -5 | 50* | 82* | 5
COCCOc1cc(Nc2nnc(C(F)(F)F)s2)c(Cl)cc1Cl | 20 | 80* | 0 | -25 | 0 | 21 | 90*
O=C(Nc1ccccc1C(F)(F)F)c1cc(-c2cccc(O)c2)on1 | -2 | 8 | -11 | 0 | -9 | 14 | nt
CCN(CC)C(=O)[C@H]1CC(CC(=O)NCc2cccc(C(F)(F)F)c2)C(=O)N2CCc3c([nH]c4ccccc34)[C@]12C (some centres undefined) | -2 | 61* | 33 | -3 | nt | nt | -1 | MPTP swell DR=>100;MPTP cs DR=63*
COc1ccc(CNC(=O)COC(=O)[C@H](Cc2ccccc2)NC(=O)c2cccs2)cc1 | -1 | -2 | 4 | 3 | nt | -12 | nt
COC(=O)c1ccc(C2N=C(c3cccs3)CC(c3ccccc3O)N2)cc1 (centres undefined) | 21 | 52* | 38 | -4 | 15 | 56 | 88*
CCn1cc(C(=O)O)c(=O)c2cc(F)c(N3CCN(C(=S)NC(=O)c4cc(OC)cc(OC)c4)CC3)cc21 | 10 | -2 | 20 | -2 | ? | -12 | nt
SMILES | Beta cell apopt | MPTP block | Mdm2 MdmX PPI | GRIN3A LBD mod | SKKanGAS inh | CSC inhib | Rh123 counter | others
CCCS(=O)(=O)NC(=O)C1(C)CCCN(C(=O)c2cc(-c3cccs3)oc2C)C1 (centres undefined) | nt | 1 | nt | nt | nt | nt | nt
COc1ccc(-n2cnc3cc(NS(=O)(=O)c4ccc(C)cc4)ccc32)cc1 | 0 | 9 | 14 | nt | nt | 3 | nt
CSCCC(NC(N)=O)C(=O)Nc1ccc(F)c(Cl)c1 (centres undefined) | 1 | 64* | -4 | 0 | 15 | -11 | 80*
Cc1cc(O)c(-c2ccno2)cc1Cl | 2 | 82* | 15 | -1 | -2 | 7 | 88*
NC(=S)n1[nH]c(-c2ccc([N+](=O)[O-])cc2)c(N=Nc2cccc([N+](=O)[O-])c2)c1=O | nt | 108* | nt | 27* | -35 | nt | 76*
O=C(O)CN1C(=O)/C(=C\c2cccc(OCc3ccc(F)cc3)c2)SC1=S | -1 | 2 | -10 | 9 | 8 | 11 | nt
Cc1ccccc1-c1nc(CN2CCC(C(=O)O)CC2)c(C)o1 | -1 | -1 | 7 | -1 | -6 | -10 | nt
COc1ccc(NC2CCCN(C(=O)C3(C)CCCCC3)C2)cc1 (centres undefined) | 2 | 1 | 18 | 0 | 1 | -12 | nt
O=C(Nc1ccc(F)cc1)Nc1ccccc1NS(=O)(=O)c1cccs1 | 3 | 81* | 6 | 30* | 1 | -1 | 86*
Cc1ccc(NC(=S)Nc2cccc3ccccc23)cc1F | 20 | 64* | 19 | 16* | 0 | 36 | 84*
O=C(NCc1ccccc1Cl)[C@H]1CCCN1C(=O)[C@H]1CCCN1C(=O)c1ccccc1 | nt | 0 | nt | nt | nt | nt | nt
COc1ccc(Cn2c(=O)oc3ccc(C)cc32)cc1OC | 37 | 72* | 26 | -2 | 2 | 13 | 35*
Cc1cccc(C(=O)Oc2ccccc2/C=N/Nc2ccc([N+](=O)[O-])cc2)c1 | 15 | 67* | nt | 14* | nt | 33 | 78*
CCC(O)(c1ccc(OC)cc1)C(CN1CCOCC1)c1ccccc1 (centres undefined) | -4 | -1 | 23 | 1 | nt | -10 | nt
CCOC(=O)C1CCN(C(=O)COC(=O)CSc2ccc(C(N)=O)cc2[N+](=O)[O-])CC1 | -2 | -1 | 5 | 0 | 0 | -2 | nt
CCOC(=O)c1cnc2oc3ccccc3n2c1=O | -4 | 0 | -11 | -1 | -2 | 4 | nt
CC(C)c1cc(C(=O)N2CCCC(CCC(=O)N3CCN(c4ccccn4)CC3)C2)no1 (centres undefined) | -10 | 3 | 13 | 1 | 12 | 26 | nt
